Results from PubChem BioAssay (NCATS).
Records with an inconclusive call do not appear. The source made the active and inactive calls. Calls follow the shape of the dose curve; as a rule, active = well fitted curve in the direction sought with a large enough effect; inconclusive = small, poorly fitted or top-dose-only effect, or another doubt; inactive = no such curve, though single readings can be large; an effect the other way counts as inactive or inconclusive.

Experiments:
[1] = U-118MG Cancer Cell Toxicity qHTS against the NCATS CANVASS Library (AID 1347351)
Summary of the method: (§1)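 Viability read-out: CellTiter-Glo luminescence after 72 h compound exposure at 37 °C/5% CO2. Cells plated at 1000/well, 4 h pre-incubation; 11-point titration. Bortezomib served as control.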

[2] = COV-362 Cancer Cell Toxicity qHTS against the NCATS CANVASS Library (AID 1347352); also: series mostly up to about 38 µM
Summary of the method: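 qHTS cytotoxicity: compounds tested in 11 concentrations on 1000 seeded cells per well over 72 h; bortezomib served as control; signal from CellTiter-Glo luminescence.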

[3] = HPAF-II 24hr Apoptosis Induction qHTS against the NCATS CANVASS Library (AID 1347356)
Summary of the method: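 Apoptosis induction in HPAF-II pancreatic cancer cells is measured as caspase-3/7 luminescence after a 24-hour exposure to compounds.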

[4] = HPAF-II 12hr Apoptosis Induction qHTS against the NCATS CANVASS Library (AID 1347358)
Summary of the method: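 Apoptosis in HPAF-II pancreatic cancer cells is scored as caspase 3/7 luminescence following a 12-hour exposure to an 11-point compound series.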

[5] = HEK293 24hr Apoptosis Induction qHTS against the NCATS CANVASS Library (AID 1347359)
Summary of the method: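 Caspase-3/7 activation measured as luminescence from the DEVD-based Caspase-Glo reagent, 15 min at room temperature, following 24-hour compound treatment of HEK293 cells.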

[6] = HPAF-II 18hr Apoptosis Induction qHTS against the NCATS CANVASS Library (AID 1347360)
Summary of the method: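 Caspase-3/7 activation was measured with luminescent Caspase-Glo 3/7 reagent (15 min, RT) in HPAF-II cancer cells (500 cells/well). Before detection, cells had been treated for 18 h at 37 C with compounds (11 points).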

[7] = HEK293 12hr Apoptosis Induction qHTS against the NCATS CANVASS Library (AID 1347361)
Summary of the method: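 HEK293 cells (500/well, DMEM + 10% FBS) were exposed to natural products across an 11-point series for 12 hours at 37 degrees C. Caspase-3/7 activity was then measured with DEVD luciferase luminescence after 15 min at room temperature.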

[8] = target: Luciferin 4-monooxygenase (Photinus pyralis) (UniProt P08659); assay: Firefly luciferase counterscreen qHTS: Assay Interference Panel against the NCATS CANVASS Library (AID 1347363); also: series mostly up to about 57 µM
Luciferin 4-monooxygenase (Photinus pyralis), sequence (P08659 whole entry, looked up): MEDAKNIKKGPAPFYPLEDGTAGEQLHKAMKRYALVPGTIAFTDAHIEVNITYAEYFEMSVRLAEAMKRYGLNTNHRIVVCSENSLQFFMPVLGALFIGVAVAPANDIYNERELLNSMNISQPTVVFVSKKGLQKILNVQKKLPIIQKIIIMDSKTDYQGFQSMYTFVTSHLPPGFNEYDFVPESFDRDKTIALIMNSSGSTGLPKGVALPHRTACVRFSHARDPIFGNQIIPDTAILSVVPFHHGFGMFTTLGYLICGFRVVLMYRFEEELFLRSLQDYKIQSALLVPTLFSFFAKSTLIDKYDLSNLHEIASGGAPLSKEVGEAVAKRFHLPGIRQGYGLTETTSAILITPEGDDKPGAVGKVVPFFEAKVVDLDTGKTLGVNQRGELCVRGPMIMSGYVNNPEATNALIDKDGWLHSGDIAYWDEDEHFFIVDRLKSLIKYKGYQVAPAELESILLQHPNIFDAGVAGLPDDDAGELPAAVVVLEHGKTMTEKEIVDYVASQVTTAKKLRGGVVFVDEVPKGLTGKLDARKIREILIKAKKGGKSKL
Summary of the method: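 Luminescence inhibition readout: compounds (11-point qHTS) sat 15 min at room temperature with substrate mix (0.013 mM luciferin and ATP), then firefly luciferase was added and signal read 5 min later.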

[9] = KB-3-1 Cancer Cell Toxicity qHTS against the NCATS CANVASS Library (AID 1347366); also: nearly all actives have a fitted effect of over 75% in size
Summary of the method: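 CellTiter-Glo luminescence measured viability after 72 h at 37C. KB-3-1 cells were seeded at 500 per well in DMEM/10% FBS.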

[10] = qHTS for ATAD5 Agonist screened against the NCATS CANVASS Library (AID 1347367);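 also: luciferase reporter driven by ATAD5 which rises upon DNA damage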
Summary of the method: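 Genotoxicity via ATAD5-luciferase luminescence after 16 h compound exposure (11-point series) at 37C in HEK293T-ATAD5 cells. CellTiter-Fluor viability read precedes the luminescence read; MMS serves as positive control.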

[11] = MCF7 Cancer Cell Toxicity qHTS against the NCATS CANVASS Library (AID 1347369)
Summary of the method: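 Cytotoxicity was measured as CellTiterGlo luminescence (ATP) after 72 h at 37 °C. The cells were MCF7 at 500 per well, with an 11-point compound concentration series.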

[12] = J3T Cancer Cell Toxicity qHTS against the NCATS CANVASS Library (AID 1347371)
Summary of the method: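 Viability of the J3T glioma line from dog is scored by ATP luminescence after a 72 hr incubation with natural products.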

[13] = target: Nuclear receptor subfamily 1 group I member 3 (Homo sapiens) (UniProt Q14994); assay: qHTS for Constitutive Androstane Receptor (CAR) Antagonist screened against the NCATS CANVASS Library (AID 1347372);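 also: cells stimulated with 50 nM CITCO agonist so inhibition reflects antagonism; luciferase from CYP2B6 promoter reporter driven by hCAR in HepG2 cells; series mostly up to about 46 µM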
Nuclear receptor subfamily 1 group I member 3 (Homo sapiens), sequence (Q14994 whole entry, looked up): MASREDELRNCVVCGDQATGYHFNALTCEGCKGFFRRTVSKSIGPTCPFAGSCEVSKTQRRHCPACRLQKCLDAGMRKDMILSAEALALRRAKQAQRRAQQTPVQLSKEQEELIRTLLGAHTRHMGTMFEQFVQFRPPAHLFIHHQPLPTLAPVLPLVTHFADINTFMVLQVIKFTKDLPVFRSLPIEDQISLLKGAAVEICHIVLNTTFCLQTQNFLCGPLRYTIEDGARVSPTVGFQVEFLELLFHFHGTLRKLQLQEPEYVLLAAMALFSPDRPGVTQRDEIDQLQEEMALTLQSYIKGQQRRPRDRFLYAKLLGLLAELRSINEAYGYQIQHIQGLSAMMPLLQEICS
Summary of the method: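 HepG2-CYP2B6-hCAR double-stable cells plated, 4hr attach; cpd pin-transferred; CITCO 50 nM final; 24hr 37C/5% CO2; CellTiter-Fluor 1hr (fluorescence), then ONE-Glo luminescence.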

[14] = target: Nuclear receptor subfamily 1 group I member 3 (Homo sapiens) (UniProt Q14994); assay: qHTS for Constitutive Androstane Receptor (CAR) Agonist screened against the NCATS CANVASS Library (AID 1347373);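 also: every well also contained 1.5 µM PK11195 alongside the test compound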
Summary of the method: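 CAR agonism is scored as CYP2B6-promoter luciferase induction in a double-stable transfected HepG2 line, where 1.5uM PK11195 is included in each well. Compounds were tested over a 24hr exposure.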

[15] = 10-beta competent E. coli microbial cell viability qHTS against the NCATS CANVASS Library (AID 1347376); also: series mostly up to about 46 µM
Summary of the method: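 Cytotoxicity toward competent E. coli is scored from cellular ATP content via BacTiter-Glo luminescence following overnight compound exposure at 37C, 5% CO2.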

[16] = qHTS for H2AX Agonists against the NCATS CANVASS Library (AID 1347378)
Summary of the method: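 Phospho-H2AX (S139) in CHO-K1 lysates measured by HTRF, reported as 665/615 nm emission ratio after 24 hr antibody incubation at room temperature. Cells were first treated with a compound series for 3 hr at 37C (0.76% DMSO final).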

[17] = Inflammasome Signaling qHTS Counterscreen: IL-1-beta AlphaLISA counterscreen against the NCATS CANVASS Library (AID 1347381);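 also: cell-free check with purified IL-1β in medium and no THP-1 cells; series mostly up to about 57 µM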
Summary of the method: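 To flag interference with the AlphaLISA read-out, a known amount of purified IL-1-beta (4 pg) replaced cell supernatant. Detection used anti-IL-1-beta acceptor beads, biotinylated antibody and streptavidin donor beads at room temperature.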

[18] = Viability qHTS for inhibitors of the SERCaMP assay screened against the NCATS CANVASS Library (AID 1347400); also: series mostly up to about 92 µM; nearly all actives have a fitted effect of over 70% in size
Summary of the method: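 Cytotoxicity counter-screen: ATP content (CellTiter-Glo luminescence) of SH-SY5Y-GLuc SERCaMP MJH297 cells after 48 h at 37C with compounds in an 11-point qHTS series.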

[19] = OV-KATE Cancer Cell Toxicity qHTS against the NCATS CANVASS Library (AID 1347345)
Summary of the method: as §1

[20] = qHTS for Inflammasome Signaling Inhibitors: IL-1-beta AlphaLISA screen against the NCATS CANVASS Library (AID 1347379);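 also: human THP-1 cells primed with LPS then triggered with ATP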
Summary of the method: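 Human THP-1 cells were pretreated 1 hr at 37 °C with compounds (up to 57.5 uM final), then stimulated with LPS (250 ng/mL final) and ATP (1.25 mM final). Secreted IL-1B was read by AlphaLISA after 16 hr.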

Measured: Potency

C[C@@H]1O[C@@H](Oc2c(-c3ccc(O)cc3)oc3cc(O)cc(O)c3c2=O)[C@H](O)[C@H](O)[C@H]1O
not listed: [19] | [20]
inactive: all other assays above

C/C(=C\[C@H](C)C(=O)CCCC1CC(=O)NC(=O)C1)C(O)[C@@H](C)[C@H](O)C/C=C/CC/C=C/C(=O)O (stereo not given in full)
inactive: all assays above

C[C@]12CC[C@]3(C1)[C@H](CC2=O)CC(OC(=O)c1ccccc1)[C@H]1[C@@](CO)(C(=O)O)CCC[C@@]13C (stereo not given in full)
inactive: all assays above

C/C1=C\CC(=O)/C=C/C=C\c2csc(n2)[C@@H](C)NC(=O)C[C@@](S)([C@@H](C)C(=O)O)CC1
not listed: [8] | [16]
inactive: all other assays above

CCCCCCC[C@@H](C/C=C/CCC(=O)NCCc1c[nH]c2ccccc12)OC
not listed: [15]
inactive: all other assays above
